# Measured values reported in the supplement of paper PMC12808144.
# A number with no mark means an inactive call.
# What was measured:
# [1] = system: NHEM-hTERT; experiment: cell viability relative to DMSO control (fraction of DMSO control); higher = less cytotoxic, active = 0.5 or less; settings: 1 µM; 120 h
# Procedure, shortened: (§1)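 A library of 315 approved anti-cancer drugs (TargetMol) was acoustically pre-spotted into 384-well plates and tested at 1 µM in duplicate for 120 h. Cells were added in 40 µl per well: NHEM-hTERT immortalized melanocytes at 2500/well, and patient-derived Mel-DCC-11 and its resistant subline Mel-DCC-11-R at 1500/well. The subline was tested both alone and with 8 µM of its selecting drug. Viability was read by ATPlite 1step luminescence, normalised to DMSO controls and averaged over duplicates.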
# [2] = system: Mel-DCC-11-R; experiment: cell viability relative to DMSO control (fraction of DMSO control); higher = less cytotoxic, active = 0.8 or less; settings: 1 µM, 120 h
# Procedure, shortened: as §1
Structure (SMILES),cell viability [1],cell viability ([2]; vemurafenib co-treatment 0 µM),cell viability ([2]; vemurafenib co-treatment 8 µM)
C/C=C1/NC(=O)[C@H]2CSSCC/C=C/[C@H](CC(=O)N[C@H](C(C)C)C(=O)N2)OC(=O)[C@H](C(C)C)NC1=O [Romidepsin],0.0685 (active),0.0525 (active),0.0432 (active)
Nc1ccccc1NC(=O)c1ccc(CNC(=O)OCc2cccnc2)cc1 [Entinostat],0.554,0.989,1.01
Nc1nc(=O)c2c([nH]1)NCC(CNc1ccc(C(=O)N[C@@H](CCC(=O)[O-])C(=O)[O-])cc1)N2C=O.[Ca+2] (stereo partly drawn) [Calcium folinate],1.16,1.68,1.31
CC1(C)O[C@H]2CC(=O)OC[C@]23[C@H]2CC[C@@]4(C)[C@H](c5ccoc5)OC(=O)[C@H]5O[C@]54[C@]2(C)C(=O)C[C@@H]13 [Limonin],1.21,0.857,1.11
COc1cc2ncnc(Nc3ccc(F)c(Cl)c3)c2cc1NC(=O)/C=C/CN1CCCCC1 [Dacomitinib],1.03,1.07,0.911
CCCS(=O)(=O)Nc1ccc(F)c(C(=O)c2c[nH]c3ncc(-c4ccc(Cl)cc4)cc23)c1F [Vemurafenib],0.746,0.991,0.905
Nc1ccc(F)cc1NC(=O)c1ccc(CNC(=O)/C=C/c2cccnc2)cc1 [Chidamide],0.668,1.34,1.16
Nc1ccn([C@@H]2O[C@H](CO)[C@@H](O)C2(F)F)c(=O)n1 [Gemcitabine],0.639,0.869,0.709 (active)
NC(=O)N1CCC(CC(=O)N2CCC([C@H]3c4ncc(Br)cc4CCc4cc(Cl)cc(Br)c43)CC2)CC1 [Lonafarnib],0.9,0.926,0.889
CNC(=O)c1c(C)oc2cc(Oc3ncnc4cc(OC)c(OC)cc34)ccc12 [Fruquintinib],0.982,1.09,1.05
O=C(O)C1CSCN1 (stereo not drawn) [Thioproline],1.17,0.893,1.08
CCc1cn([C@H]2C[C@H](O)[C@@H](CO)O2)c(=O)[nH]c1=O [Edoxudine],0.967,0.776 (active),0.802
Cc1cn(-c2cc(NC(=O)c3ccc(C)c(Nc4nccc(-c5cnccn5)n4)c3)cc(C(F)(F)F)c2)cn1 [Radotinib],1.09,1.19,1.27
O=c1[nH]cc(F)c(=O)[nH]1 [Fluorouracil],1.01,1.14,1.06
Nc1nc(=O)c2c(CCc3ccc(C(=O)N[C@@H](CCC(=O)O)C(=O)O)cc3)c[nH]c2[nH]1 [Pemetrexed acid],1.19,1.22,0.964
CC1=C(/C=C/C(C)=C/C=C/C(C)=C\C(=O)O)C(C)(C)CCC1 [Isotretinoin],1.04,0.938,1.3
Cc1cc(Nc2cc(N3CCN(C)CC3)nc(Sc3ccc(NC(=O)C4CC4)cc3)n2)n[nH]1 [Tozasertib],0.841,1.14,0.752 (active)
CCCCCCCCCCCCCCCCCCOCC(O)CO (stereo not drawn) [Batyl alcohol],1.07,0.92,0.995

Structure (SMILES),cell viability [1],cell viability ([2]; vemurafenib co-treatment 0 µM),cell viability ([2]; vemurafenib co-treatment 8 µM)
CCN1CCN(Cc2ccc(Nc3ncc(F)c(-c4cc(F)c5nc(C)n(C(C)C)c5c4)n3)nc2)CC1 [Abemaciclib],0.921,1.38,0.669 (active)
CCOC(N)=O [Urethane],1.09,0.987,1
NC1CCCCC1N.O=C([O-])C(=O)[O-].[Pt+2] (stereo not drawn) [Oxaliplatin],1.05,1.01,1.12
O=C(CCBr)N1CCN(C(=O)CCBr)CC1 [Pipobroman],0.902,0.832,0.897
N.N.O=C([O-])C1(C(=O)[O-])CCC1.[Pt+2] [Carboplatin],1.05,0.973,1.23
CC1=C(CC(=O)O)c2cc(F)ccc2/C1=C\c1ccc(S(C)=O)cc1 (stereo not drawn) [Sulindac],0.963,0.986,1.03
O=C1c2c(O)ccc(O)c2C(=O)c2c(NCCNCCO)ccc(NCCNCCO)c21 [Mitoxantrone],0.695,1.26,0.574 (active)
CC(=O)OCC(=O)[C@@]1(O)CC[C@H]2[C@@H]3CCC4=CC(=O)C=C[C@]4(C)[C@H]3[C@@H](O)C[C@@]21C [Prednisolone-21-acetate],0.931,1.14,1.04
CCCCCCCCCCCCCCCC(=O)OC/C=C(C)/C=C/C=C(C)/C=C/C1=C(C)CCCC1(C)C [Retinol palmitate],0.993,1.02,0.978
CC(C)C[C@H](NC(=O)[C@@H](O)[C@H](N)Cc1ccccc1)C(=O)O [Ubenimex],0.944,1.12,0.942
CC1CCC(C(C)C)C(O)C1 (racemic) [DL-Menthol],0.973,1.07,1.08
CCCCCCCCCCCC1=C(O)C(=O)C=C(O)C1=O [Embelin],1.01,1.07,1.15
CN(C)CCCN1c2ccccc2Sc2ccc(Cl)cc21.Cl [Chlorpromazine hydrochloride],1.06,1.06,1.11
COC(=O)c1cc(OC)c2c(c1-c1c(CO)cc(OC)c3c1OCO3)OCO2 [Bicyclol],1.12,0.998,1.1
CNC(=O)c1cc(Oc2ccc(NC(=O)Nc3ccc(Cl)c(C(F)(F)F)c3)c(F)c2)ccn1 [Regorafenib],0.792,0.909,0.82
COc1c2occc2cc2ccc(=O)oc12 [8-Methoxypsoralen],1.09,1.05,1.19
COc1ccc(-c2cc(=S)ss2)cc1 [Anethole trithione],1.05,1.04,1.13
Cc1c(C(=O)Nc2ccc(N3C[C@@H](C)O[C@@H](C)C3)nc2)cccc1-c1ccc(OC(F)(F)F)cc1 [Sonidegib],1.04,1.03,1.2
